Results filed as inconclusive are left out. A number with no mark means an inactive call. The source made the active and inactive calls. Calls come from the whole dose curve; as a rule, active = well fitted inhibition curve with a large enough effect; inconclusive = small, poorly fitted or top-dose-only effect; inactive = flat fitted curve, though single readings scatter.
Experiment: qHTS Assay for Inhibitors of Bacillus subtilis Sfp phosphopantetheinyl transferase (PPTase): SAR in B subtilis HM489
Details: B. subtilis HM489 whole-cell Sfp-dependent phenotype; series mostly up to 114 µM; activity, negative = inhibition: at the top concentration
From the text: The covalent attachment of a phosphopantetheinyl (4'-PP) arm to a variety of synthases and other proteins is a key posttranslational protein modification. The 4'-PP is installed on the proteins post-translationally from coenzyme A (CoA) on a conserved serine residue by action of phosphopantetheinyl transferase (PPTase) enzymes. Phosphopantetheinylation is essential for synthase activity, and removal of the PPTase gene precludes natural product synthesis in microorganisms, or in the case of fatty acid biosynthesis, renders the organism unviable. PPTase enzymes belong to a distinct structural superfamily. Within bacteria, these enzymes are grouped into two classes based upon primary structure, the AcpS-Type and Sfp-Type PPTases.
Sfp-type PPTases, corresponding to an activator of surfactin production in Bacillus subtilis, are responsible for modifying type I polyketide and nonribosomal peptide synthases of prokaryotes. Sfp-type PPTases are responsible for the activation of a variety of pathogen-associated virulence factors. Among these compounds are toxins such as mycolactone from Mycobacterium ulcerans, siderophores such as vibriobactin from Vibrio cholerae or mycobactin from Mycobacterium tuberculosis, as well as the mycolic acids which form the waxy cell wall of Mycobacteria. The biosyntheses of these natural products are considered attractive targets for drug design.
In search of small molecule Sfp-PPTase inhibitors, a fluorescence quenching assay was developed for detection of Bacillus subtilis Sfp-PPTase enzymatic activity in a miniaturized high-throughput format. The consensus ybbr acceptor peptide […] was N-terminally labeled with Black Hole Quencher-2 (BHQ-2) and used in combination with rhodamine-labeled coenzyme A as a co-substrate.
Phosphopantetheinyl transfer is a process essential to cellular viability and maintenance. Cellular permeable and stable compounds acting as PPTase inhibitors are anticipated to be antimicrobial agents in organisms with complimenting genotypes. […] This experiment evaluated a series of test compounds for antimicrobial activity with B. subtilis HM489 (genotype: acpS- and sfp+), a strain that contains a targeted lesion in the acpS locus and thus requires a functional Sfp gene product for viability. [Mootz HD, 2001] This strain is expected to be sensitized to cell-permeable Sfp inhibitors.
NIH Chemical Genomics Center [NCGC]
NIH Molecular Libraries Probe Centers Network [MLPCN]
Assay Submitter (PI): Michale Burkart, University of California, San Diego
Bacillus subtilis HM489 is maintained on lysogeny broth (LB) solidified by the addition of 1.5% w/v agar. Single colonies were used to LB medium (2 mL) and shaken overnight at 30 deg C. In the morning, this culture (100 uL) was used to seed a fresh LB medium (10 mL) and was shaken at 30 deg C until the culture OD600 reached 0.5. This culture was diluted 1:100 in fresh LB medium to provide the inoculum below.
Bacterial susceptibility.
LB medium (2 uL) is dispensed into wells of a sterile white 1536-well plate. Test compounds (23 nL) prepared as serial dilutions in DMSO are added to the plate by pintool transfer. Innoculum (2 uL) is added; the plates are covered with a vented Kalypsys assay lid and incubated at 30 deg C. After 5 h, Bac-Titer Glo (4 uL; Promega Corp, Madison, WI) is added to the plates. They are incubated 10 minutes at room temperature and then the luminescence detected in a ViewLux multimodal plate reader.
For Cc1ccnc(NC(=S)N2CC3CN(c4cccc(C(F)(F)F)c4)CC3C2)c1 (centres undefined), the Potency was 5.27 µM (active). In the case of Cc1ccnc(NC(=S)Nc2cccc(C(F)(F)F)c2)c1, the Potency is reported as 10.5 µM (active). With CSC(Cc1ccc(Cl)cc1)C(=O)Nc1ccc(Cl)cc1C(=O)O (centres undefined) the Potency was 26.4 µM (active). For Cc1ccnc(NC(=S)N2CCCc3ccc(C(F)(F)F)cc32)c1, the “activity, negative = inhibition” value was -19.8%. For Cc1cc(C)nc(NC(=S)N2CCN(c3ncccc3C#N)CC2)c1, the “activity, negative = inhibition” value was -15.5%. For COc1ccnc(NC(=S)N2CCN(c3cccc(Cl)c3Cl)CC2)c1, the Potency was 8.35 µM (active). For Cc1cc(C)nc(NC(=S)N2CCN(c3ccc(F)c(F)c3F)CC2)c1, the Potency was 21 µM (active). In the case of S=C(Nc1cc(Cl)ccn1)N1CCN(c2cccc(Cl)c2Cl)CC1, the Potency is reported as 8.35 µM (active). In the case of Cc1cc(C)nc(NC(=S)N2CCN(c3ccc(Cl)cc3Cl)CC2)c1, the Potency is reported as 29.6 µM (active). With Cc1ccnc(NC(=S)N[C@@H]2CCN(c3cccc(C(F)(F)F)c3)C2)c1 the Potency was 29.6 µM (active). For Cc1cc(C)nc(NC(=S)N2CCN(c3ccc([N+](=O)[O-])cc3Cl)CC2)c1, the Potency was 18.7 µM (active). With Cc1ccnc(NC(=S)N2CCN(c3cccc(C(F)(F)F)c3)CC2)c1 the Potency was 10.5 µM (active). With FC(F)(F)c1cccc(N2CCN(C(=S)Nc3cc(C(F)(F)F)ccn3)CC2)c1 the Potency was 10.5 µM (active). For COc1ccnc(NC(=S)N2CCN(c3ncc(C(F)(F)F)cc3Cl)CC2)c1, the Potency was 6.63 µM (active). In the case of Cc1cc(C)nc(NC(=S)N2CC3CN(c4ccc(Cl)cc4C(F)(F)F)CC3C2)c1 (centres undefined), the Potency is reported as 9.37 µM (active). In the case of Cc1cc(C)nc(NC(=S)N2CCN(c3ccc(Cl)c(Cl)c3)CC2)c1, the Potency is reported as 26.4 µM (active). In the case of COc1cccc(NC(=S)N2CCN(c3ccc(Cl)c(Cl)c3)CC2)n1, the “activity, negative = inhibition” value is reported as -17.5%. With COc1ccnc(NC(=S)N2CCN(c3ccc(Cl)cc3Cl)CC2)c1 the Potency was 10.5 µM (active). In the case of Cc1ccnc(NC(=S)N2CCN(c3cc(C(F)(F)F)cc(C(F)(F)F)c3)CC2)c1, the Potency is reported as 11.8 µM (active). In the case of Cc1ccnc(NC(=S)N2CCN(c3cccc(N(C)C)c3)CC2)c1, the Potency is reported as 46.9 µM (active). With FC(F)(F)c1cc(N2CCN(C(=S)Nc3cc(Cl)ccn3)CC2)cc(C(F)(F)F)c1 the Potency was 4.18 µM (active). In the case of Cc1cc(C)nc(NC(=S)N2CCN(c3cc(Br)cc(C(F)(F)F)c3)CC2)c1, the Potency is reported as 4.69 µM (active). In the case of Cc1ccnc(NC(=S)N2CCCN(c3cccc(C(F)(F)F)c3)CC2)c1, the Potency is reported as 4.18 µM (active). In the case of Cc1ccnc(NC(=S)N2CC3CN(c4ncc(C(F)(F)F)cc4Cl)CC3C2)c1 (centres undefined), the Potency is reported as 11.8 µM (active).
